About 83,000 compounds went through this panel and 20% of them were active in at least one assay; those are over-represented in the sample as a whole.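 Single-dose data. Exposure time 48 hours. Values below 10 considered active.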 Unmarked numbers belong to inactive results. The source made the active and inactive calls.
Tested on: A498 renal
Assay: NCI-60 one-dose screen, 48 h (100 = growth as untreated, 0 = no growth, -100 = all killed)
Conditions: 10 µM unless noted

Row | Compound | growth
1 | O=C(NNc1nc2cc(C(F)(F)F)ccc2n2cccc12)c1cnccn1 | -92.7% (active)
2 | Cc1cccc(NC(=O)[C@]23CCC(C)(C)CC2C2=CCC4[C@@]5(C)C[C@@H](O)[C@H](O)[C@@](C)(CO)C5CC[C@@]4(C)[C@]2(C)CC3)c1 (stereo partly drawn) | -11.3% (active)
3 | CCCCSc1nc(NCCc2c[nH]c3ccccc23)c(C#N)c(-c2ccc(F)cc2)n1 | 103%
4 | COc1ccc(-c2ccnc(SCc3cc4cc(Cl)ccc4[nH]c3=O)n2)cc1 | 41.6%
5 | O=c1[nH]c2ccccc2cc1CSc1nccc(-c2ccc3ccccc3c2)n1 | 114%
6 | CCCCCCCCc1ccc(S(=O)(=O)Nc2ccc(CC)cc2C(=O)O)cc1 | 104%
7 | COc1cc(OC)c2c3nc4cc(C)c(C)cc4nc3n(CCN(C)C)c2c1 | 105%
8 | N#Cc1c(-c2cccc(O)c2O)cc(-c2ccc3ccccc3c2)[nH]c1=O | 82.1%
9 | O=c1[nH]n(C(=S)N/N=C/c2ccccc2Cl)c(=O)c2ccccc12 | 38.7%
10 | COc1ccc(C(=O)/C=C/c2cccc(Cl)c2Cl)cc1S(N)(=O)=O | 94.9%
11 | COc1ccc(C(=O)/C=C/c2cccnc2)cc1S(N)(=O)=O | 103%
12 | Cc1cc2nc3c4ccccc4n(CC4=NCCN4)c3nc2cc1C | 63.8%
13 | CCCCCCCCc1ccc(C(=O)Nc2cccc(P(=O)(O)O)c2)cc1 | 105%
14 | Cc1cc2nc3c([nH]c2cc1C)c1ccc(=O)cc1n3CCN(C)C | 111%
15 | O=C(c1ccc(Cl)cc1)c1ccc(OCCCN2CCN(c3ccncc3)CC2)cc1 | 80.5%
16 | CCCCSc1nc(NCCc2c[nH]c3ccccc23)c(C#N)c(-c2ccccc2)n1 | 61.8%
17 | O=C1N/C(=N\c2nccs2)S/C1=C\C=C/c1ccccc1 | 57.2%
18 | CC(=O)OC[C@@]1(C)C2CC[C@]3(C)C(CC=C4C5CC(C)(C)CC[C@]5(C(=O)Nc5cccc(C)c5)CC[C@]43C)[C@@]2(C)C[C@@H](OC(C)=O)[C@@H]1OC(C)=O (stereo partly drawn) | 59.6%
19 | COc1ccc(C(SCCNCc2cc(N(C)C)ccn2)(c2ccccc2)c2ccccc2)cc1 | 4.54% (active)

Row | Compound | growth
20 | O=c1onc(-c2cc3ccccc3nc2Cl)n1-c1cccc2ccccc12 | 90.8%
21 | COc1ccc(C2=NN(c3ccccc3)C(c3ccc(OCc4ccccc4)c(OC)c3)C2)cc1OC (stereo not drawn) | 118%
22 | Nc1n[nH]c2cccc(C#Cc3cccc(NC(=O)c4cccc(Cl)c4)c3)c12 | 50.4%
23 | O=C(Cn1c2c(sc1=O)[C@H]1[C@@H](O)[C@@H](O)[C@H](O)[C@@H]1CS2)N1CCOCC1 | 99.3%
24 | CC(=O)Nc1cccc(Nc2nc(N[C@H]3CCCc4ccccc43)c3ccccc3n2)c1 | 105%
25 | N/C(=N\c1nc2ccccc2s1)NC(=O)NCCCCCCO | 61%
26 | COc1ccc2c(c1)C(=N/N=C(\C)c1ccc(OC)c(S(N)(=O)=O)c1)C(=O)N2 | 99.5%
27 | CCCSc1nc(NCCc2c[nH]c3ccccc23)c(C#N)c(-c2ccc(F)cc2)n1 | 96.8%
28 | O=c1[nH]c2ccccc2cc1CSc1cccc(Nc2nccc(-c3ccc4ccccc4c3)n2)c1 | 106%
29 | CCN(CC)c1ccnc(CNCCSC(c2ccccc2)(c2ccccc2)c2ccc(C)cc2)c1 | -96.8% (active)
30 | CN(C)CCn1c2ccccc2c2nc3cc(C(F)(F)F)ccc3nc21 | 75.8%
31 | CC1(C)CC[C@]2(C(=O)Nc3ccc(Br)cc3)CC[C@]3(C)C(=CCC4[C@@]5(C)C[C@@H](O)[C@H](O)[C@@](C)(CO)C5CC[C@]43C)C2C1 (stereo partly drawn) | -45.2% (active)
32 | CCC(C)(C)c1ccc(OCCCCCCN2CCN(c3ccncc3)CC2)cc1 | 66.1%
33 | COc1ccc(C(=O)/C=C/c2ccc(Cl)c(Cl)c2)cc1S(N)(=O)=O | 109%
34 | Cc1cc(N=C2NC(=O)CS2)n[nH]1 | 124%
35 | Cc1ccc(C(=O)CSc2nc3ccc(F)cc3c(=O)n2-c2ccc(Cl)cc2)cc1 | 55.7%
36 | COc1ccc(C(=O)/C=C/c2cccc(Br)c2)cc1S(N)(=O)=O | 93.3%
37 | Cc1sc(C(NC(=O)OCCn2c([N+](=O)[O-])cnc2C)C(F)(F)Cl)nc1-c1ccc(OC(F)(F)F)cc1 (stereo not drawn) | -89.7% (active)
38 | COc1ccc(NC(=O)Cn2c3c(sc2=O)[C@H]2[C@@H](O)[C@@H](O)[C@H](O)[C@@H]2CS3)cc1 | 111%

Source: PubChem BioAssay (NCI)
